{
  "source": "paper PMC7862700",
  "about": "“An all-to-all approach to the identification of sequence-specific readers for epigenetic DNA modifications on cytosine”",
  "assay_in_all_cases": "DAPPL (digital affinity profiling via proximity ligation, sequencing); 10 mM Tris-HCl pH 7.5, 50 mM NaCl, 1 mM DTT, 4% glycerol, room temperature, 30 min; GST-TFs on glutathione beads, 16-mer random dsDNA library, 0.1% formaldehyde crosslink after washing; high values mean tight binding",
  "details_in_all_cases": "protein: recombinant; tags: N-terminal GST; dsDNA, one strand shown",
  "key": {"FLI1": {"molecular_target": "T1, FLI1 (Homo sapiens, UniProt Q01543 1-452)", "T1 sequence": "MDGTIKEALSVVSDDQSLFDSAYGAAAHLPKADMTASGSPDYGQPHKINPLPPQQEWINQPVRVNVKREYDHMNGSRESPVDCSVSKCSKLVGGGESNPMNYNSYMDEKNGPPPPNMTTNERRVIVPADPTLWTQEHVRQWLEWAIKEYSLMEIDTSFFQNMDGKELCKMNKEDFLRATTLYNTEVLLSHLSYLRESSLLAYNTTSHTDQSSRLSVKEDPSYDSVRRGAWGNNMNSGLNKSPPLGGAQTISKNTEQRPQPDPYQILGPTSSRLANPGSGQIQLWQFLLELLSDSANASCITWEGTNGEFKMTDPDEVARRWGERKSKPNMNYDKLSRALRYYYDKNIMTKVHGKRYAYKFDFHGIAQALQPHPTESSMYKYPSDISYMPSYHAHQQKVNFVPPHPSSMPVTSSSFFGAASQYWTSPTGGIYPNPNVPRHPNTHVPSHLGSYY", "outline": "(§1)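 Pools were built from human transcription factors expressed in yeast as GST fusions, captured on glutathione beads and DNA-barcoded, along with a tag-only sample. Incubation with 200 nmole of a 16-mer random double-stranded DNA library lasted 30 min at room temperature in Tris/NaCl/DTT/glycerol buffer, and was followed by washing, 0.1% formaldehyde crosslinking, proximity ligation, PCR amplification and Illumina NextSeq500 sequencing. Binding signal is the quotient of each hexamer's read frequency for a factor and its frequency for the tag-only sample.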"}, "ELK1": {"molecular_target": "T2, ELK1 (Homo sapiens, UniProt P19419 1-428)", "T2 sequence": "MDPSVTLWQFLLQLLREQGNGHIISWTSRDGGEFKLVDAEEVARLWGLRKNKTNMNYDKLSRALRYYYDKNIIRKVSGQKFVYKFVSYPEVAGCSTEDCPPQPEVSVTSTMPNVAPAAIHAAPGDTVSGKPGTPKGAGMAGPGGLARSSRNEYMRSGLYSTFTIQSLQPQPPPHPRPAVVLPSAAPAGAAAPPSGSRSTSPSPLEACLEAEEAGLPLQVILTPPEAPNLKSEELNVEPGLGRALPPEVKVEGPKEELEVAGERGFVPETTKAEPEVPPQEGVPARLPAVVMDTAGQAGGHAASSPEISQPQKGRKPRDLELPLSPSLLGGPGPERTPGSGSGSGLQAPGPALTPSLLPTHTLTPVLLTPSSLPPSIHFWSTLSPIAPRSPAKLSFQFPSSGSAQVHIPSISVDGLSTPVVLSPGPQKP", "outline": "as §1"}, "GABPA": {"molecular_target": "T3, GABPA (Homo sapiens, UniProt Q06546 1-454)", "T3 sequence": "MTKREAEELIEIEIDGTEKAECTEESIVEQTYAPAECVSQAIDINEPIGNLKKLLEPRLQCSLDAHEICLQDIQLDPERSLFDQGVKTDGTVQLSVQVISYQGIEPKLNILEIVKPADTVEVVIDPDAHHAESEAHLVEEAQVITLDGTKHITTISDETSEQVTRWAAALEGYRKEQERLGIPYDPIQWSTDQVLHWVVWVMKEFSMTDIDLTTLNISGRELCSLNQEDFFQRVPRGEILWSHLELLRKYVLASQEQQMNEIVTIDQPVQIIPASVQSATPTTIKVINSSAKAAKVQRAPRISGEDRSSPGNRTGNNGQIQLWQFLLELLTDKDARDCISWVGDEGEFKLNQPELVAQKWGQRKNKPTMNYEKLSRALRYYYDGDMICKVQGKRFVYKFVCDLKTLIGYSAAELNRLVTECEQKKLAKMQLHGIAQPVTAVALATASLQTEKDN", "outline": "as §1"}, "ERG": {"molecular_target": "T4, ERG (Homo sapiens, UniProt P11308 1-479)", "T4 sequence": "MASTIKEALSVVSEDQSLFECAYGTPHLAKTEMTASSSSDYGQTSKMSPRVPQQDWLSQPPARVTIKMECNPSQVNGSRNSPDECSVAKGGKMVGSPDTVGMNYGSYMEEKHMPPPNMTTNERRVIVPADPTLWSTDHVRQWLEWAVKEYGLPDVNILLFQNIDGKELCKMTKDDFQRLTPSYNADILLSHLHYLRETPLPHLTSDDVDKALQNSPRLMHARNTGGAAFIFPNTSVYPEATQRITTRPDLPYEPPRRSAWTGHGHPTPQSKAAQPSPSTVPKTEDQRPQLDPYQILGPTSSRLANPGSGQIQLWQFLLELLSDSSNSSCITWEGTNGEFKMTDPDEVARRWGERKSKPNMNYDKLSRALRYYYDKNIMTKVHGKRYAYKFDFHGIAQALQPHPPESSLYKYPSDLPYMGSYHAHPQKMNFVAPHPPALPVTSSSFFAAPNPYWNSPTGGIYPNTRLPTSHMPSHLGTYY", "outline": "as §1"}, "ELF1": {"molecular_target": "ELF1 (Homo sapiens, UniProt P32519 1-619)", "sequence (P32519 whole entry)": "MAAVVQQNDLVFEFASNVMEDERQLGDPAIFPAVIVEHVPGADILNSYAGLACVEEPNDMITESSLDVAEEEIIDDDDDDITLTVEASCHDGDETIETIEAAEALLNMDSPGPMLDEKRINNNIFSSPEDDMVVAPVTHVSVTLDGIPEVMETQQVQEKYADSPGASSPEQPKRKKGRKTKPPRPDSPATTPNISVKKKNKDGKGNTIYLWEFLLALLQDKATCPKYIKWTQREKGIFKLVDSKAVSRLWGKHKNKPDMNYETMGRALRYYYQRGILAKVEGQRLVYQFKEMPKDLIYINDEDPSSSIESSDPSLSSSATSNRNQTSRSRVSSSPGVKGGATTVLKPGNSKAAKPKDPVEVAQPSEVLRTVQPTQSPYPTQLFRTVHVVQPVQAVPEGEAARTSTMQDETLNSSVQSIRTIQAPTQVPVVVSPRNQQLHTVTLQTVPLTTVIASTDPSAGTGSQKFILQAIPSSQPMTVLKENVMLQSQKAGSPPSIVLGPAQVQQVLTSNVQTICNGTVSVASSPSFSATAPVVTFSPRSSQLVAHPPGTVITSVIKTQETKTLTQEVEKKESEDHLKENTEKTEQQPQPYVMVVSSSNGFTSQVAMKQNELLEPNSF", "outline": "as §1"}, "EHF": {"molecular_target": "T5, EHF (Homo sapiens, UniProt Q9NZC4 1-300)", "T5 sequence": "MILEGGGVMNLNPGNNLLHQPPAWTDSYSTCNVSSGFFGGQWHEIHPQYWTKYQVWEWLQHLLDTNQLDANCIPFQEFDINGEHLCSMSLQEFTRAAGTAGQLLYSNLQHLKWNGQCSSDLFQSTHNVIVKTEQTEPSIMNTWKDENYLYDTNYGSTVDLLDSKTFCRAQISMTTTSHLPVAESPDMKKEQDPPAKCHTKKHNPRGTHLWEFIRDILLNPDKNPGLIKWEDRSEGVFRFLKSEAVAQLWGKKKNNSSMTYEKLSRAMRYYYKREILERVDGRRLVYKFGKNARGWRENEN", "outline": "as §1"}, "SPIB": {"molecular_target": "SPIB (Homo sapiens, UniProt Q01892 1-262)", "sequence (Q01892 whole entry)": "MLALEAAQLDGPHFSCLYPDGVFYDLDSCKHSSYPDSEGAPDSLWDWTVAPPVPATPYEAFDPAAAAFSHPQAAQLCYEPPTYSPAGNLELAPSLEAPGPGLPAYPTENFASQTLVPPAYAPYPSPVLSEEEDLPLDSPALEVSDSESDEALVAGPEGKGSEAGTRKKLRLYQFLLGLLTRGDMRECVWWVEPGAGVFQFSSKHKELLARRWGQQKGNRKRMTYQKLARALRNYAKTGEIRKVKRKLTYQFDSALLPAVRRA", "outline": "as §1"}, "ELK3": {"molecular_target": "T6, ELK3 (Homo sapiens, UniProt P41970 1-407)", "T6 sequence": "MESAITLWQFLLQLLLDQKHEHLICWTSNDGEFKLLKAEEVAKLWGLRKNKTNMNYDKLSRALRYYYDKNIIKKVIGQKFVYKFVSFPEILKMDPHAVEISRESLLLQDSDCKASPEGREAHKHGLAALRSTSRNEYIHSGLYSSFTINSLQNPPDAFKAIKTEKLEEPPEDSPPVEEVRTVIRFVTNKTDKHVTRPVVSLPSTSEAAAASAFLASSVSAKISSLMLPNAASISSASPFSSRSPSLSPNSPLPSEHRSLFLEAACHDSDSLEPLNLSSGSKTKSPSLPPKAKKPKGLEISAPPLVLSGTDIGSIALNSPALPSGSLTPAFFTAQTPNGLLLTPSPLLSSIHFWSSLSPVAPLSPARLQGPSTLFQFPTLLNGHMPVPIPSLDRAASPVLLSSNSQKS", "outline": "as §1"}, "ETV5": {"molecular_target": "ETV5 (Homo sapiens, UniProt P41161 1-510)", "sequence (P41161 whole entry)": "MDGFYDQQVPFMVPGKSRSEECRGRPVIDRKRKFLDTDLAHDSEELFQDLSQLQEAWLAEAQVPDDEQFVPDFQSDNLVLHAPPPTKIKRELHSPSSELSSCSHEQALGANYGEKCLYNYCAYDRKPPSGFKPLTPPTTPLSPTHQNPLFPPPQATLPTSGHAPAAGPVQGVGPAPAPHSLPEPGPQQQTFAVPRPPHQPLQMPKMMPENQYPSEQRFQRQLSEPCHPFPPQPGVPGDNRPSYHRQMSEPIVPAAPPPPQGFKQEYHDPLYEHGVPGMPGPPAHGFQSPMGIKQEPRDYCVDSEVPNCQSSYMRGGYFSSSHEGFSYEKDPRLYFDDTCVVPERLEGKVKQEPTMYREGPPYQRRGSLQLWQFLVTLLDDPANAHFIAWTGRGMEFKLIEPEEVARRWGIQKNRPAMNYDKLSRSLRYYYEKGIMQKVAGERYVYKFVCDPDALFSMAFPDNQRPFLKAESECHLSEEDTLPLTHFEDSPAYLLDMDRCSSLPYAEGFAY", "outline": "as §1"}, "ELF4": {"molecular_target": "ELF4 (Homo sapiens, UniProt Q99607 1-663)", "sequence (Q99607 whole entry)": "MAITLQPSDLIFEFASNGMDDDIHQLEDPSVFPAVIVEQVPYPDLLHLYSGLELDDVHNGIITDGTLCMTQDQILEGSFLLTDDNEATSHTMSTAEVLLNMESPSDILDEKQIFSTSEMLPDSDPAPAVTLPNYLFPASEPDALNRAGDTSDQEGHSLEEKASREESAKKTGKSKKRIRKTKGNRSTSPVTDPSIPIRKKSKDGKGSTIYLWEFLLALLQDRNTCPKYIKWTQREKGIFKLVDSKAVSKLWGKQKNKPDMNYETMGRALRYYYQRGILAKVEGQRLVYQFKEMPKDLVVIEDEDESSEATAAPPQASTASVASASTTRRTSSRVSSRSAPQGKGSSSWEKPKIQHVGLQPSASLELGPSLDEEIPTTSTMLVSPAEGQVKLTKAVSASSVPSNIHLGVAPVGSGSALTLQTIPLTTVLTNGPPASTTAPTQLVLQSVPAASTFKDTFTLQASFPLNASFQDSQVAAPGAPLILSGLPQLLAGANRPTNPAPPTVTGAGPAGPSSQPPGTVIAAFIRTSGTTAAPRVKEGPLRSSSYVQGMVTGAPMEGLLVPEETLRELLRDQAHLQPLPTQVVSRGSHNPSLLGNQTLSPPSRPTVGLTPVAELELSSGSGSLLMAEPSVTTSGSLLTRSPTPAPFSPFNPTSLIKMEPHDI", "outline": "as §1"}, "ETV2": {"molecular_target": "T7, ETV2 (Homo sapiens, UniProt O00321 1-342)", "T7 sequence": "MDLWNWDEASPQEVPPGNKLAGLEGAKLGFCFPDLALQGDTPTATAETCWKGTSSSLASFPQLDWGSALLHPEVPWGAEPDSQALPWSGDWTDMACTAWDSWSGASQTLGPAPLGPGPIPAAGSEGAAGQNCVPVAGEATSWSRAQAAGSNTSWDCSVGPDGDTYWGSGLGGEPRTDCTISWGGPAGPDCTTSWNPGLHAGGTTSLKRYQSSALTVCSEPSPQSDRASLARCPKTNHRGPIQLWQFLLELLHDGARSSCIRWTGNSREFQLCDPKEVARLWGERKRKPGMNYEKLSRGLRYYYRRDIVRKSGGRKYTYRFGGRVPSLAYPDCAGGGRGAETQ", "outline": "as §1"}, "ELF3": {"molecular_target": "T8, ELF3 (Homo sapiens, UniProt P78545 1-371)", "T8 sequence": "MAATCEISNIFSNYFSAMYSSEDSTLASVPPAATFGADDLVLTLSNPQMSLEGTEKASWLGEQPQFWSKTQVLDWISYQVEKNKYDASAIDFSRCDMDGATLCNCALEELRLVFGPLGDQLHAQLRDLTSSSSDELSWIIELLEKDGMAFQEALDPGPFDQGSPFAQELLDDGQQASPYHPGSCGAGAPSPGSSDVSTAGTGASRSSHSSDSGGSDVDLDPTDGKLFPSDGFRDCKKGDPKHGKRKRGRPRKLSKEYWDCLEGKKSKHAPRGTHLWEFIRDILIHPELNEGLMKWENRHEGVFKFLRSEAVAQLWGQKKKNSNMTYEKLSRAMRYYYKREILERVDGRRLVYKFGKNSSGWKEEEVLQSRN", "outline": "as §1"}, "ETV1": {"molecular_target": "ETV1 (Homo sapiens, UniProt P50549 1-477)", "sequence (P50549 whole entry)": "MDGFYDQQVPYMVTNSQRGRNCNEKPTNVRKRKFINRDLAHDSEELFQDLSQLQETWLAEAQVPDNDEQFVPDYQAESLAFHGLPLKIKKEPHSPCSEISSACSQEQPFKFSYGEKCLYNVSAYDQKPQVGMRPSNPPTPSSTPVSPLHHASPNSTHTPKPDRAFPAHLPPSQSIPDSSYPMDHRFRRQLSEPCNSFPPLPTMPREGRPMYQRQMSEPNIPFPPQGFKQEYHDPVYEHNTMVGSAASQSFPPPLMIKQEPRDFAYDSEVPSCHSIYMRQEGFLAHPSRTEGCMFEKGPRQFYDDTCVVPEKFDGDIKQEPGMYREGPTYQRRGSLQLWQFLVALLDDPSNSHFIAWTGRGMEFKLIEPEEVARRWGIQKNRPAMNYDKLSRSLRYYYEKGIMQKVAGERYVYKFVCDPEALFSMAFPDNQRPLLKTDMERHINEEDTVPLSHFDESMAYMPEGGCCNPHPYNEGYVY", "outline": "as §1"}, "ETV3L": {"molecular_target": "T9, ETV3L (Homo sapiens, UniProt Q6ZN32 1-361)", "T9 sequence": "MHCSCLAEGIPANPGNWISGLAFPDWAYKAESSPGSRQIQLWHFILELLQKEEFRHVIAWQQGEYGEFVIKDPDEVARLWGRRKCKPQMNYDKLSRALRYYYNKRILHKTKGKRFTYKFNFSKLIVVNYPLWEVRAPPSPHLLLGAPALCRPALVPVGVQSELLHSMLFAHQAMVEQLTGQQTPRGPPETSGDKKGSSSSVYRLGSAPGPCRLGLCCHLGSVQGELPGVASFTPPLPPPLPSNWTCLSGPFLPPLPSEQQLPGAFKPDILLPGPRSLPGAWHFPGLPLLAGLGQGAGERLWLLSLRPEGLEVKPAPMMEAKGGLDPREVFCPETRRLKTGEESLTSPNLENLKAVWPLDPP", "outline": "as §1"}, "ETS2": {"molecular_target": "T10, ETS2 (Homo sapiens, UniProt P15036 1-469)", "T10 sequence": "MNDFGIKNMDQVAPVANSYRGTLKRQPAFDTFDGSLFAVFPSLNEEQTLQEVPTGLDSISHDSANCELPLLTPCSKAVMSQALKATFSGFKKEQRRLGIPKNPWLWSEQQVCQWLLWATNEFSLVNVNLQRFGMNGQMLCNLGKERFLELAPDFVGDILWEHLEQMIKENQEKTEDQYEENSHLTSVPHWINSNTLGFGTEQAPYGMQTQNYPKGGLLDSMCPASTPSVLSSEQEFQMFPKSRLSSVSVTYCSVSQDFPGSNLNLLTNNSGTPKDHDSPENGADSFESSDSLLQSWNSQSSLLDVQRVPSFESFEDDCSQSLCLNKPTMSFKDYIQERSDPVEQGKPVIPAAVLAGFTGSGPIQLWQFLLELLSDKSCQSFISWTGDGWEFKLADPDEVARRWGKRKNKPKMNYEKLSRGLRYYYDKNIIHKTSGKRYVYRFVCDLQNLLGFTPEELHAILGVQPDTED", "outline": "as §1"}, "ETV3": {"molecular_target": "T11, ETV3 (Homo sapiens, UniProt P41162-2 1-143)", "T11 sequence": "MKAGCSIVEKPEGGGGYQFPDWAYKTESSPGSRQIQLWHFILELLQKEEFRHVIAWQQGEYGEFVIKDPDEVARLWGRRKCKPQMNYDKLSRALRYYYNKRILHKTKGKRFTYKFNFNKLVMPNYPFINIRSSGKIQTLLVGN", "outline": "as §1"}, "ETV6": {"molecular_target": "ETV6 (Homo sapiens, UniProt P41212 1-452)", "sequence (P41212 whole entry)": "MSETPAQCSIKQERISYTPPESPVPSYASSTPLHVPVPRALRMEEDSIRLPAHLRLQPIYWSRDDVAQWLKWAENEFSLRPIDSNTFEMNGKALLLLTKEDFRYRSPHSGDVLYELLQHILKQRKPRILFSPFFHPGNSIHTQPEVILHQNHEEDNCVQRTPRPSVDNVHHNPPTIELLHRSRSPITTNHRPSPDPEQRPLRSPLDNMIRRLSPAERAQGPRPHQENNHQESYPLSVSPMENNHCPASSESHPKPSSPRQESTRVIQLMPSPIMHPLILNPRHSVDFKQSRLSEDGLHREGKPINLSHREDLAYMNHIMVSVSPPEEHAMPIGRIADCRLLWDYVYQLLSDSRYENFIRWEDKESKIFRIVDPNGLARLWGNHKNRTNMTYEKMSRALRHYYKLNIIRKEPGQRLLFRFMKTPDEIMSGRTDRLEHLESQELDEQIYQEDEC", "outline": "as §1"}},
  "data": [
    {"sequence": "ACACGC", "values": [
      {"measurement": "binding signal", "setting": "FLI1", "value": "1.15 fold enrichment (6-mer frequency, TF over GST control)"},
      {"measurement": "binding signal", "setting": "ELK1", "value": "1.06 fold enrichment (6-mer frequency, TF over GST control)"},
      {"measurement": "binding signal", "setting": "GABPA", "value": "1.13 fold enrichment (6-mer frequency, TF over GST control)"},
      {"measurement": "binding signal", "setting": "ERG", "value": "1.15 fold enrichment (6-mer frequency, TF over GST control)"},
      {"measurement": "binding signal", "setting": "ELF1", "value": "1.17 fold enrichment (6-mer frequency, TF over GST control)"},
      {"measurement": "binding signal", "setting": "EHF", "value": "1.08 fold enrichment (6-mer frequency, TF over GST control)"},
      {"measurement": "binding signal", "setting": "SPIB", "value": "1.1 fold enrichment (6-mer frequency, TF over GST control)"},
      {"measurement": "binding signal", "setting": "ELK3", "value": "1.12 fold enrichment (6-mer frequency, TF over GST control)"},
      {"measurement": "binding signal", "setting": "ETV5", "value": "1.1 fold enrichment (6-mer frequency, TF over GST control)"},
      {"measurement": "binding signal", "setting": "ELF4", "value": "1.15 fold enrichment (6-mer frequency, TF over GST control)"},
      {"measurement": "binding signal", "setting": "ETV2", "value": "1.19 fold enrichment (6-mer frequency, TF over GST control)"},
      {"measurement": "binding signal", "setting": "ELF3", "value": "1.11 fold enrichment (6-mer frequency, TF over GST control)"},
      {"measurement": "binding signal", "setting": "ETV1", "value": "1.11 fold enrichment (6-mer frequency, TF over GST control)"},
      {"measurement": "binding signal", "setting": "ETV3L", "value": "1.07 fold enrichment (6-mer frequency, TF over GST control)"},
      {"measurement": "binding signal", "setting": "ETS2", "value": "1.05 fold enrichment (6-mer frequency, TF over GST control)"},
      {"measurement": "binding signal", "setting": "ETV3", "value": "1.13 fold enrichment (6-mer frequency, TF over GST control)"},
      {"measurement": "binding signal", "setting": "ETV6", "value": "1.13 fold enrichment (6-mer frequency, TF over GST control)"}
    ]}
  ]
}
